# Laboratory results published in PubChem BioAssay (NCATS).
# Records with an inconclusive call do not appear. A number with no mark means an inactive call. Some of the results follow. A call without a number means that no potency is given here. The source made the active and inactive calls. Calls come from the whole dose curve; as a rule, active = well fitted curve in the direction sought with a large enough effect; inconclusive = small, poorly fitted or top-dose-only effect, or another doubt; inactive = no such curve, though single readings can be large; an effect the other way counts as inactive or inconclusive.
# Legend:
# [1] = target: Rap guanine nucleotide exchange factor 3 (Homo sapiens) (UniProt O95398); experiment: Confirmatory qHTS for antagonist of cAMP-regulated guanine nucleotide exchange factor 3 (EPAC1) (AID 1645880); conditions: EPAC1 Rap1B-BODIPY-GDP exchange, fluorescence; activity, negative = inhibition: at 115 µM (top of the series); note: nearly all actives have a fitted effect of over 55% in size; note: potency is the fitted concentration of half-maximal effect
# Outline: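 Released BODIPY-GDP fluoresces less than Rap1-bound BODIPY-GDP; the signal is followed at 480/540 nm at 5-min intervals over 30 min, after 5 min at room temperature. Reactions contain 100 nM EPAC1, 250 nM RAP1B-BODIPY-GDP and 50 uM GDP; results are normalized to ATA and DMSO.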
# [2] = target: Rap guanine nucleotide exchange factor 3 (Homo sapiens) (UniProt O95398); experiment: Confirmatory qHTS for agonist of cAMP-regulated guanine nucleotide exchange factor 3 (EPAC1) (AID 1645881); note: nearly all actives have a fitted effect of over 75% in size; note: potency is the fitted concentration of half-maximal effect;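 for activation: EPAC1 catalysed release of BODIPY-GDP from Rap1B seen as fluorescence loss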
# [3] = target: Rap guanine nucleotide exchange factor 4 (Homo sapiens) (UniProt Q8WZA2); experiment: Confirmatory qHTS for agonist of cAMP-regulated guanine nucleotide exchange factor 4 (EPAC2) (AID 1645884);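 note: nucleotide exchange releases bodipy-GDP from Rap1 and this lowers its fluorescence; nearly all actives have a fitted effect of over 65% in size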; note: potency is the fitted concentration of half-maximal effect
# [4] = target: Rap guanine nucleotide exchange factor 4 (Homo sapiens) (UniProt Q8WZA2); experiment: Confirmatory qHTS for antagonist of cAMP-regulated guanine nucleotide exchange factor 4 (EPAC2) (AID 1645885); note: nearly all actives have a fitted effect of over 25% in size; note: potency is the fitted concentration of half-maximal effect
# [5] = target: Rap guanine nucleotide exchange factor 3 (Homo sapiens) (UniProt O95398); experiment: Counterscreen qHTS for agonist of cAMP-regulated guanine nucleotide exchange factor 3 (EPAC1) (AID 1645889); note: nearly all actives have a fitted effect of over 40% in size; note: potency is the fitted concentration of half-maximal effect
# Outline: (§1)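 Rap1B-BODIPY-GDP 250 nM + GDP 50 uM; cpds 7-pt, final 9.74 nM–152 uM (activator mode) or from 7.32 nM upwards (inhibitor mode); RT; FI 480/540 nm at 5 and 30 min, then ± cAMP, reread.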
# [6] = target: Tumor susceptibility gene 101 protein (Homo sapiens) (UniProt Q99816); experiment: qHTS Assay for Iinhibitors of HIV-1 Budding by Blocking the Interaction of PTAP/TSG101: Hit Validation (AID 651600); note: nearly all actives have a fitted effect of over 70% in size; note: potency is the fitted concentration of half-maximal effect
# Outline: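 FITC-PTAP peptide (50 nM final) binding to Tsg101 binding domain (10 uM final) was measured by polarization after 20 min at r.t. with compounds, in 10 mM HEPES pH 7.5 buffer with 0.15 M NaCl and 0.01% Tween 20.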
# [7] = target: Rap guanine nucleotide exchange factor 3 (Homo sapiens) (UniProt O95398); experiment: Counterscreen qHTS for antagonist of cAMP-regulated guanine nucleotide exchange factor 3 (EPAC1) (AID 1645888)
# Outline: as §1
# [8] = target: DNA polymerase eta (Homo sapiens) (UniProt Q9Y253); experiment: qHTS for Inhibitors of Polymerase Eta: Confirmatory Assay for Cherry-picked Compounds (AID 720502); conditions: Pol eta primer extension, TAMRA/BHQ fluorescence, 10 min; note: potency is the fitted concentration of half-maximal effect
# Outline: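 10 nM Pol eta + cpd, 15 min RT; start w/ 50 nM final primer/TAMRA-reporter/BHQ-2-template substrate; kinetic read 0 and 10 min, ex 525/em 598 nm. Buffer-only wells = negative control.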
# Chain of Rap guanine nucleotide exchange factor 3 (Homo sapiens) (O95398 whole entry, looked up): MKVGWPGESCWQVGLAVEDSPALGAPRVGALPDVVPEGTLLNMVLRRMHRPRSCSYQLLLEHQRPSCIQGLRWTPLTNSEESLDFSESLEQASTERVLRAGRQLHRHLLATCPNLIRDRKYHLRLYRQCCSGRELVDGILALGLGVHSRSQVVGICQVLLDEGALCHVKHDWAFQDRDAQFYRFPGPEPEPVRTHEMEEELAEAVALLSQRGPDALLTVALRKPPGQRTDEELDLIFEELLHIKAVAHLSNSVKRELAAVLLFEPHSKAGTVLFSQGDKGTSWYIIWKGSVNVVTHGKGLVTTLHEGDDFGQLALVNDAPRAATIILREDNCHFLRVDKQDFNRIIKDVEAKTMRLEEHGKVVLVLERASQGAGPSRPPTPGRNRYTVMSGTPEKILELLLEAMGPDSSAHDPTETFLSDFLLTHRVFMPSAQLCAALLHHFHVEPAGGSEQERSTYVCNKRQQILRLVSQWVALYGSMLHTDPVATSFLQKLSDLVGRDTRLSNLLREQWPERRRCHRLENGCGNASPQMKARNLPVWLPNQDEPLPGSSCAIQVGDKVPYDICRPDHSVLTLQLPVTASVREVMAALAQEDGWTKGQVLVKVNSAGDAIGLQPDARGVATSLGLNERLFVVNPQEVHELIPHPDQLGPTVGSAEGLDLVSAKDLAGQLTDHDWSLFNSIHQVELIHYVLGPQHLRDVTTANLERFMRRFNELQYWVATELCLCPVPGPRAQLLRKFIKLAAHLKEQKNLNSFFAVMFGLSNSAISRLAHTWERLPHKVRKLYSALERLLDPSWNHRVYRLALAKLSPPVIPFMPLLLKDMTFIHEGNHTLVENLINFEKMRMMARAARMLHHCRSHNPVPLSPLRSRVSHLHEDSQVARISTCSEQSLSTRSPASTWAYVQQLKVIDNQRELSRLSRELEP
# Chain of Rap guanine nucleotide exchange factor 4 (Homo sapiens) (Q8WZA2 whole entry, looked up): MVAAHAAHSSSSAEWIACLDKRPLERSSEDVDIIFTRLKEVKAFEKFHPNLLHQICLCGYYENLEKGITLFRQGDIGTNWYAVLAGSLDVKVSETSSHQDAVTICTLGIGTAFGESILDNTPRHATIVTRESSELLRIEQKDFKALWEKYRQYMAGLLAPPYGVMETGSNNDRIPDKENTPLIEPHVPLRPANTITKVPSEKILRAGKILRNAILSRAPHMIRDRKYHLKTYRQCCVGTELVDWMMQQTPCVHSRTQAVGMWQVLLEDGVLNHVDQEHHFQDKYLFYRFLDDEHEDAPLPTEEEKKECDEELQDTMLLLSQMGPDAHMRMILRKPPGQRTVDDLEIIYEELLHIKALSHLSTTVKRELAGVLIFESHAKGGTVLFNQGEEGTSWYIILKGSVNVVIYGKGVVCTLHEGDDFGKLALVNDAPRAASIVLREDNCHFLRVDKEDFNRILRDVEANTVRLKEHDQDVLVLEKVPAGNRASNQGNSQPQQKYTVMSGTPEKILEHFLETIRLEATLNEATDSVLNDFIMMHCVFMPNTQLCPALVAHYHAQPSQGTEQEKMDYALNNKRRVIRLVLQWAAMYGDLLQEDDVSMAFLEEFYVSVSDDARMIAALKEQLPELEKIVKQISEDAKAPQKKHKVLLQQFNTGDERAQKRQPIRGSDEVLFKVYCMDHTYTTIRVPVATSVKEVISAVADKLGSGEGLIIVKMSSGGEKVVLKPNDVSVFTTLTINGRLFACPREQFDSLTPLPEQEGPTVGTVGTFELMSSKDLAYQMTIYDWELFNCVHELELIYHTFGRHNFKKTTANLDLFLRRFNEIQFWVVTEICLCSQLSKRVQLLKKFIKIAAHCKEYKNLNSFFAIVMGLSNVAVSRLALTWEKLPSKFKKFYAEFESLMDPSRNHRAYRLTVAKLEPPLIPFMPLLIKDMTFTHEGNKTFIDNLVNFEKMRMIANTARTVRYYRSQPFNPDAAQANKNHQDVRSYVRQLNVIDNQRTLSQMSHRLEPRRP
# Chain of Tumor susceptibility gene 101 protein (Homo sapiens) (Q99816 whole entry, looked up, the tested form may be a part): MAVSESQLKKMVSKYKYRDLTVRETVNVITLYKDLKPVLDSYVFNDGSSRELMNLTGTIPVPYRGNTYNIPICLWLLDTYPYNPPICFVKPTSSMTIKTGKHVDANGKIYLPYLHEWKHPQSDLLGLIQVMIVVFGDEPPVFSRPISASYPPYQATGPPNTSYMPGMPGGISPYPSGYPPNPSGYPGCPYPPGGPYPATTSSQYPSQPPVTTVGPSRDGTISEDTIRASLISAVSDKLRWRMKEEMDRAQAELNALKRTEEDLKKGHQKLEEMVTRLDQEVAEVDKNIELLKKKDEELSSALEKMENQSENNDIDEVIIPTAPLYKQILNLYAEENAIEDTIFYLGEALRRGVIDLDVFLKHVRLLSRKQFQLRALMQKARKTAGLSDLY
# Chain of DNA polymerase eta (Homo sapiens) (Q9Y253 whole entry, looked up): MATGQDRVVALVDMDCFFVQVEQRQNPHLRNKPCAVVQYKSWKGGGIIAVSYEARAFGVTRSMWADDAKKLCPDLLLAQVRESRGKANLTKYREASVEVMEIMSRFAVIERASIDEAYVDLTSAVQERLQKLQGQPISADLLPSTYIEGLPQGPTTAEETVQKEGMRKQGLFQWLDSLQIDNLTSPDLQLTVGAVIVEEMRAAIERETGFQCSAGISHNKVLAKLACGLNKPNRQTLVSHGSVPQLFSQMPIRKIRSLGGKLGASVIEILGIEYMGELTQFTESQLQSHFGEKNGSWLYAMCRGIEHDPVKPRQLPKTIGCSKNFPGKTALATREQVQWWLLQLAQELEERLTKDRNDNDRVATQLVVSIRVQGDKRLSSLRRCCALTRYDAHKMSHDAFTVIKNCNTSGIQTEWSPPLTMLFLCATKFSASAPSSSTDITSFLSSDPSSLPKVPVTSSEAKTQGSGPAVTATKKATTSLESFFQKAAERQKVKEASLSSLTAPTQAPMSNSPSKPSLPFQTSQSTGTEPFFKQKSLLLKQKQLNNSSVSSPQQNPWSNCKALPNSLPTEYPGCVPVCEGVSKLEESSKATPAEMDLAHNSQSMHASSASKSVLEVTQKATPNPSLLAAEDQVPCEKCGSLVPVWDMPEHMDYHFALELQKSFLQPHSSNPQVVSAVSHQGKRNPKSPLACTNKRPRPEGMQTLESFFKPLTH
smiles,measurement,setting,value
O=C1N/C(=N/NC(=O)c2cccc3ccccc23)S/C1=C\c1ccccc1OCc1ccccc1,Potency,[1],3.55 µM (active)
same,Potency,[2],inactive
same,activation,[3],"0.729% [at 17.1 µM, percent relative to cAMP agonist control]"
same,Potency,[4],inactive
same,activation,[5],8.81% [at 30.8 µM]
CCOC(=O)c1cc2n(c1/N=C/N(C)C)-c1ccccc1C2=O,Potency,[6],5.8 µM (active)
same,Potency,[1],inactive
same,Potency,[2],inactive
same,activation,[3],"6.24% [at 17.1 µM, percent relative to cAMP agonist control]"
same,Potency,[4],inactive
same,"activity change, negative = inhibition",[7],1.53% [at 30.8 µM]
CC1CN(c2nc3ccccc3nc2C(C#N)C(=O)NCc2ccc3c(c2)OCO3)CC(C)O1 (centres undefined),Potency,[6],inactive
same,Potency,[1],inactive
same,Potency,[2],inactive
same,Potency,[3],inactive
same,Potency,[4],inactive
same,Potency,[7],inactive
CC(C)CC1C(=O)N(Cc2cn(Cc3ccco3)nn2)CCS(=O)(=O)N1Cc1ccc(-c2ccc(F)cc2)cc1 (centres undefined),Potency,[1],84.9 µM (active)
same,Potency,[2],inactive
same,Potency,[3],inactive
same,Potency,[4],21.3 µM (active)
same,Potency,[5],inactive
CC1CC1c1ccc(/C=C(\C#N)C(=O)Nc2ccc(Cl)cc2)o1 (centres undefined),Potency,[1],inactive
same,Potency,[2],inactive
same,Potency,[3],inactive
same,Potency,[4],inactive
same,Potency,[5],inactive
CCOc1cc(/C=C2/SC(=S)NC2=O)ccc1OC(=O)c1ccco1,Potency,[1],37.9 µM (active)
same,Potency,[2],inactive
same,Potency,[3],inactive
same,Potency,[4],16.9 µM (active)
same,Potency,[5],inactive
C=CCN(CC=C)Cc1cc(=O)oc2cc(OC)c(Cl)cc12,Potency,[1],inactive
same,Potency,[2],inactive
same,activation,[3],"3.78% [at 17.1 µM, percent relative to cAMP agonist control]"
same,Potency,[4],inactive
same,activation,[5],20.9% [at 30.8 µM]
Cc1ccc([N+](=O)[O-])cc1S(=O)(=O)N1CCC(C)CC1,Potency,[1],inactive
same,Potency,[2],inactive
same,Potency,[3],inactive
same,Potency,[4],inactive
same,Potency,[5],inactive
Cc1cc(C)c(Nc2cc(S(=O)(=O)O)c(N)c3c2C(=O)c2ccccc2C3=O)c(C)c1,Potency,[1],30.1 µM (active)
same,Potency,[2],inactive
same,Potency,[3],inactive
same,Potency,[4],75.7 µM (active)
same,Potency,[5],inactive
CC1(Cc2ccccc2OC(F)(F)F)C(=O)Nc2ccc(-c3ccsc3)cc21 (centres undefined),Potency,[1],42.6 µM (active)
same,Potency,[2],inactive
same,Potency,[3],inactive
same,Potency,[4],33.8 µM (active)
same,Potency,[5],inactive
CN1/C(=C/C=C/c2n(C)c3cc([N+](=O)[O-])c([N+](=O)[O-])cc3[n+]2C)C(C)(C)c2ccccc21,Potency,[1],30.1 µM (active)
same,Potency,[2],inactive
same,Potency,[3],inactive
same,Potency,[4],42.6 µM (active)
same,Potency,[5],inactive
Cc1ccc(-c2nnc(Nc3ccc4c(c3)nc(C)n4C)c3ccccc23)cc1,Potency,[1],inactive
same,Potency,[2],inactive
same,activation,[3],"2.89% [at 17.1 µM, percent relative to cAMP agonist control]"
same,Potency,[4],inactive
same,activation,[5],12% [at 30.8 µM]
COc1ccc(-c2c(-c3ccccc3OC)oc3ccccc23)cn1,Potency,[1],inactive
same,Potency,[2],inactive
same,activation,[3],"1.88% [at 17.1 µM, percent relative to cAMP agonist control]"
same,Potency,[4],inactive
same,activation,[5],7.21% [at 30.8 µM]
CC(C)Cn1c(SC(C)C(=O)NCC2CCCO2)nc2ccc(Cl)cc2c1=O (centres undefined),Potency,[1],inactive
same,Potency,[2],inactive
same,Potency,[3],inactive
same,Potency,[4],5.36 µM (active)
same,Potency,[5],inactive
Cc1ccc(C)c(NC(=O)COC(=O)COc2cccc3c2OC(C)(C)C3)c1,Potency,[1],inactive
same,Potency,[2],inactive
same,activation,[3],"-3.91% [at 17.1 µM, percent relative to cAMP agonist control]"
same,Potency,[4],inactive
same,activation,[5],3.82% [at 30.8 µM]
Cc1ccc(CNC(=O)c2ccc3c(c2)nc(C)n3-c2cccc(F)c2)cc1,Potency,[1],inactive
same,Potency,[2],inactive
same,Potency,[3],inactive
same,Potency,[4],inactive
same,Potency,[5],inactive
CCC(Oc1ccccc1)C(=O)Nc1ccccc1N1CCCCC1 (centres undefined),Potency,[1],inactive
same,Potency,[2],inactive
same,Potency,[3],inactive
same,Potency,[4],inactive
same,Potency,[5],inactive
N#Cc1c(N2CCCCC2)nc(N)c2c(N)nc(SCC(=O)O)cc12,Potency,[8],19 µM (active)
same,Potency,[1],31.6 µM (active)
same,Potency,[2],inactive
same,activation,[3],"13.6% [at 17.1 µM, percent relative to cAMP agonist control]"
same,Potency,[4],inactive
same,"activity change, negative = inhibition",[7],35.9% [at 30.8 µM]
Cc1csc(N=Nc2ccc(N(C)C)cc2)[n+]1[O-],Potency,[1],67.5 µM (active)
same,Potency,[2],inactive
same,Potency,[3],inactive
same,Potency,[4],37.9 µM (active)
same,Potency,[5],inactive
COc1ccc2nc3ccccc3nc2c1NC(=O)c1ccc(Cl)cc1Cl,Potency,[6],inactive
same,Potency,[1],inactive
same,Potency,[2],100 µM (active)
same,Potency,[3],100 µM (active)
same,Potency,[4],inactive
same,Potency,[7],inactive
O=C(C1CC1)N1CCN(c2ccc([N+](=O)[O-])cc2-n2cccc2)CC1,Potency,[1],inactive
same,Potency,[2],inactive
same,activation,[3],"4.17% [at 17.1 µM, percent relative to cAMP agonist control]"
same,Potency,[4],inactive
same,activation,[5],6.18% [at 30.8 µM]
CCn1cc(SCC(=O)NCc2ccc3c(c2)OCO3)c2ccccc21,Potency,[1],inactive
same,Potency,[2],inactive
same,activation,[3],"0% [at 17.1 µM, percent relative to cAMP agonist control]"
same,Potency,[4],inactive
same,activation,[5],20.3% [at 30.8 µM]
COc1cc(OC)c(-c2c3cc(O)c(=O)cc-3oc3cc(O)c(O)cc23)cc1OC,Potency,[1],inactive
same,Potency,[2],89.1 µM (active)
same,Potency,[3],100 µM (active)
same,Potency,[4],inactive
same,Potency,[5],70.8 µM (active)
CCC1=NN(C(=O)c2ccc(Br)cc2)C(O)(c2ccccc2)C1 (centres undefined),Potency,[1],inactive
same,Potency,[2],inactive
same,activation,[3],"2.89% [at 17.1 µM, percent relative to cAMP agonist control]"
same,Potency,[4],inactive
same,activation,[5],19.8% [at 30.8 µM]
CCC(CC)C(=O)N1c2ccccc2C(C)(c2ccccc2)CC1(C)C (centres undefined),Potency,[1],inactive
same,Potency,[2],inactive
same,Potency,[3],inactive
same,Potency,[4],inactive
same,Potency,[5],inactive
O=CN(c1ccccc1)c1ccc2ccccc2c1,Potency,[1],inactive
same,Potency,[2],inactive
same,activation,[3],"1.36% [at 17.1 µM, percent relative to cAMP agonist control]"
same,Potency,[4],inactive
same,activation,[5],4.55% [at 30.8 µM]
Cc1ccc(C)c(-n2c(CCC(=O)O)ccc2-c2ccc(Cl)cc2)c1,Potency,[1],inactive
same,Potency,[2],inactive
same,Potency,[3],inactive
same,Potency,[4],inactive
same,Potency,[5],inactive
CC(C)CCn1c(Oc2ccc(Cl)cc2)nc2c1c(=O)n(C)c(=O)n2C,Potency,[1],inactive
same,Potency,[2],inactive
same,Potency,[3],inactive
same,Potency,[4],16.9 µM (active)
same,Potency,[5],inactive
